Measured values as given in PubChem BioAssay AID1508622 (National Center for Advancing Translational Sciences (NCATS), 2021).
Calls of active or inactive are those of the source. A call without a number means that no potency is given here. Calls come from the whole dose curve; as a rule, active = well fitted activation curve with a large enough effect; inconclusive = small, poorly fitted or top-dose-only effect; inactive = no such curve, though single readings can be large or run the other way.

Assay: Confirmatory qHTS for Identification of Small Molecule Activators of Huntingtin-Antisense Promoter Activity
Details: HEK293 HTT-AS promoter firefly luciferase reporter, 24 h; series mostly up to 57.5 µM
In short: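 2,500 luciferase reporter HEK293 cells/well; 24 h culture; cpds up to 57.5 uM final, PTC124 50 uM ctrl; 24 h, 37C; Dual-Glo FLuc reagent, 10 min RT; lum. Norm.: vehicle 0%, zero RLU -100%.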

Row | SMILES | Potency
1 | COc1ccccc1CCNC(=O)c1ccc(-c2nc(CSc3ccc(C)cc3)c(C)o2)cc1 | inactive
2 | CC(C)Cn1c(-c2ccc(S(=O)(=O)N3CCCC3)cc2)csc1=Nc1ccccc1 | inactive
3 | Cc1ccc(Cl)cc1-n1ncc2c(NCCCc3ccccc3)ncnc21 | inactive
4 | COc1ccccc1N=c1scc(-c2ccc(S(=O)(=O)N3CCCC3)cc2)n1C | inactive
5 | COc1ccc(-c2cc(C)no2)cc1S(=O)(=O)N1CCN(c2ccccc2F)CC1 | inactive
6 | CC(C)c1ccc(Cc2cnc(NC(=O)c3ccc4c(c3)CC(c3ccccc3)OC4=O)s2)cc1 (stereo not drawn) | inactive
7 | COc1ccc(C)cc1NC(=O)Cn1c(=O)cc(C)c2c(C)nn(C)c21 | inactive
8 | CC(=O)c1cccc(NS(=O)(=O)c2ccc3[nH]c4c(c3c2)CCCCC4)c1 | inactive
9 | COc1ccc(N2CCN(CCCNC(=O)c3c(C)nn(-c4ccc(F)cc4)c3-n3cccc3)CC2)cc1 | inactive
10 | Cc1ccc(CSC2=Nc3ccccc3C3=NC(CC(=O)NC4CCCCC4)C(=O)N23)cc1 (stereo not drawn) | inactive
11 | COc1cc(C2C(C(=O)Nc3ccccc3C)=C(C)Nc3nc(SCc4cc(C)ccc4C)nn32)ccc1O (stereo not drawn) | inactive
12 | O=C(O)c1ccc2c(c1)N(Cc1ccc(F)cc1)C(=O)c1ccccc1S2=O (stereo not drawn) | inactive
13 | Cc1cccc(N2CCN(S(=O)(=O)c3cc(C(=O)Nc4ccc(Oc5ccccc5)cc4)ccc3F)CC2C)c1 (stereo not drawn) | inactive
14 | CCCOc1ccc(C(=O)Nc2ccc(-c3cc4ccccc4oc3=O)c(C)c2)cc1 | inactive
15 | COc1ccc(CNC(=O)Nc2ccc3c(c2)N(C)C(=O)c2ccccc2S3)cc1OC | inactive
16 | CC(C)Cc1ccc(S(=O)(=O)Nc2ccc3[nH]c(=O)[nH]c3c2)cc1 | inactive
17 | Cc1ccc(CNC(=O)c2ccc(CSc3nc4ccncc4n3Cc3ccc(C)cc3)cc2)cc1 | inactive
18 | COc1cccc(OCc2nc3ccccc3n2CCOc2ccccc2)c1 | inactive
19 | CCc1nc2ccc(C(=O)NCCc3ccc(OC)cc3OC)cc2nc1CC | inactive
20 | O=C(Nc1ccc(Br)cc1)c1cc(S(=O)(=O)NC2CCCC2)ccc1F | inactive
21 | COc1ccc(NS(=O)(=O)c2ccc3c(c2)CCCN3C(=O)C2CCC2)cc1OC | inactive
22 | CCC(C(=O)NCCc1ccc(SC)cc1)n1nc(C)c2c(C)n(-c3ccc(C)cc3)nc2c1=O (stereo not drawn) | inactive
23 | COc1ccccc1N1CCN(C(CNC(=O)C(=O)NCc2ccc(C)cc2)c2cccnc2)CC1 (stereo not drawn) | inactive
